Sampled rows, rich in hits. Any-hit rate of the full collection: about 7.2%.
MARV entry inh – qHTS for inhibitors of binding or entry into cells for Marburg Virus. actives 1.8% (n = 300,000). Potency, µM (series often up to 37.8 µM), usual class: inhibitors. Marburg virus pseudotyped entry inhibition, cell reporter; calls by dose curve; tested in HEK293 cells
FMDV antiviral – High Throughput Screening for Foot and Mouth Disease Virus Antivirals; FMDV antiviral cell-based qHTS; Potency, µM (series often up to 57.9 µM), most hits filed as inhibitors; actives 1.2% (n = 410,000); calls by dose curve; tested in HEK293T cells; also: read-out not given here; nearly all actives have a fitted effect of over 45% in size
Sm TGR block – qHTS Assay for the Inhibitors of Schistosoma Mansoni Peroxiredoxins; Schistosoma mansoni thioredoxin glutathione reductase (TGR), Q962Y6; purified TGR, DTNB reduction, TNB absorbance 405 nm; Potency, µM (titrated, usually from 114 µM), actives largely listed as inhibitors; actives 3% (n = 360,000); AID 485364, 2010; also: nearly all actives have a fitted effect of over 60% in size
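Kinetic colorimetric format: TGR-catalysed, NADPH-driven DTNB reduction monitored via TNB absorbance. Enzyme dispensed at 20 nM; compound exposure 15 min at room temperature before reaction start.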
HCV inhibitor – qHTS Assay for Inhibitors of Hepatitis C Virus (HCV). Potency, µM (series often up to 41.8 µM), usual class: inhibitors. AID 651820, 2012. Huh7.5.1 HCVcc-Cre infection, luciferase reporter, 44 h. actives 3.4% (n = 340,000)
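Seed cells (1,000/well) for 4 h; treat with compound and infect with HCVcc-Cre, moi about 0.5. Incubate 44 h, then detect luciferase activity.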
RE007 growth inh – qHTS Assay for Inhibitors of the HIV-1 protein Vpr. S. pombe RE007 Vpr strain, BacTiter-Glo ATP luminescence, 24 h. Potency, µM (titrated, usually from 92.2 µM), actives largely listed as inhibitors. actives 0.21% (n = 360,000). AID 651644, 2012; active = well fitted falling curve with a large enough effect; inconclusive = small, poorly fitted or top-dose-only effect; inactive = no such curve, though single readings can be large or run the other way; also: nearly all actives have a fitted effect of over 50% in size
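Fission yeast RE007 carrying one integrated HIV-1 vpr copy, seeded at OD 0.01 in PMG+AL medium with 23 nL pinned compound. Grown 24 h at 30 degrees; viability read by BacTiter-Glo luminescence after 5 min.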
LASV entry inh – qHTS for Inhibitors of binding or entry into cells for Lassa Virus. Lassa virus pseudotype entry inhibition, cell reporter. Potency, µM (highest dose often 37.9 µM), usual class: inhibitors. actives 1.2% (n = 300,000). AID 540256, 2011; calls by dose curve; tested in HEK293 cells; also: nearly all actives have a fitted effect of over 50% in size
Of the large screens only hits and unclear results are named; the others gave an inactive call. Unless noted, calls follow the shape of the dose curve; as a rule, active = well fitted curve in the direction sought with a large enough effect; inconclusive = small, poorly fitted or top-dose-only effect, or another doubt; inactive = no such curve, though single readings can be large; an effect the other way counts as inactive or inconclusive.

O=C(/C=C/c1c(Cl)cccc1Cl)n1cccn1	Sm TGR block 18µM
Cc1ccc(S(=O)(=O)NCc2ccc3[nH]c(C)cc3c2)cc1	Sm TGR block 11µM (no result: MARV entry inh, LASV entry inh)
CC(=O)c1c(C)[nH]c(C(=O)Nc2cccc(C)n2)c1C	none (no result: MARV entry inh, LASV entry inh)
Cc1ccc(S(=O)(=O)c2nc(-c3ccccc3F)oc2NCc2ccccc2)cc1	none (no result: HCV inhibitor, RE007 growth inh)
COc1ccc(CCC(=O)NCCS(=O)(=O)N2CCN(c3ccccc3OC)CC2)cc1	HCV inhibitor 14.1µM (no result: MARV entry inh, LASV entry inh)
CCOc1cc(/C=C2\N=C(C)OC2=O)cc(Br)c1OCCc1ccccc1	none (no result: FMDV antiviral)
CCOC(=O)C1CCN(Cc2cc(C(C)(C)C)c(O)c(C(C)(C)C)c2)CC1	MARV entry inh inconclusive, Sm TGR block 11µM
O=C(NC(Cc1c[nH]c2ccccc12)C(=O)O)OCC1c2ccccc2-c2ccccc21 (configuration not stated)	none (no result: MARV entry inh, Sm TGR block, HCV inhibitor, LASV entry inh)
CC(C)Cn1c(N)c(C(=O)CSc2ccc3c(c2)OCCO3)c(=O)n(C)c1=O	MARV entry inh inconclusive, FMDV antiviral 11.2µM, HCV inhibitor 2µM, LASV entry inh inconclusive
O=C(NCCc1csc(-c2ccc(Cl)cc2)n1)c1cccs1	FMDV antiviral 25µM (no result: MARV entry inh, HCV inhibitor, RE007 growth inh)
COc1ccc(C(=O)CCC(=O)N2CCN(c3cc(C)ccc3C)CC2)cc1	FMDV antiviral inconclusive, HCV inhibitor 10µM (no result: MARV entry inh, LASV entry inh)
COCCNC(=O)C1CCC(CNS(=O)(=O)c2ccc3c(c2)CC(C)N3C(C)=O)CC1 (configuration not stated)	none (no result: MARV entry inh, HCV inhibitor, RE007 growth inh)
CCOC(=O)[C@]12Cc3cc(Cl)ccc3[C@H]1N(C(C)C)C(=O)c1ccccc12	FMDV antiviral 10µM (no result: MARV entry inh, Sm TGR block, HCV inhibitor, LASV entry inh)
CC(C)Cn1c(N)c(C(=O)COC(=O)c2ccc3c(c2)OCCO3)c(=O)n(C)c1=O	MARV entry inh inconclusive, FMDV antiviral inconclusive, HCV inhibitor 7.08µM, LASV entry inh inconclusive
O=C(CCCc1ccccc1)c1ccccc1	MARV entry inh inconclusive (no result: LASV entry inh)
Cc1ccc2sc(N(Cc3cccnc3)C(=O)CCS(=O)(=O)c3ccccc3)nc2c1C	Sm TGR block 35µM (no result: MARV entry inh, HCV inhibitor, RE007 growth inh)
CCCSCCCNC(=O)c1cc2n(n1)CCCN(Cc1ccc(C)cc1)C2=O	FMDV antiviral inconclusive (no result: MARV entry inh, HCV inhibitor, RE007 growth inh)
OC1(c2ccc3c(c2)CN(Cc2ccccn2)CCO3)CCN(c2ccccc2F)CC1	none (no result: MARV entry inh, Sm TGR block, HCV inhibitor, RE007 growth inh, LASV entry inh)
O=C(C1CCC(Cn2c(=S)[nH]c3ccccc3c2=O)CC1)N1CCN(c2ccccc2)CC1 (configuration not stated)	MARV entry inh inconclusive, HCV inhibitor 10µM (no result: Sm TGR block)
CCOCCCN(Cc1ccco1)S(=O)(=O)c1cc2c(cc1Cl)NC(=O)CO2	Sm TGR block 17.8µM (no result: MARV entry inh, HCV inhibitor, RE007 growth inh)
CC(C)(C)c1ccc(Cn2nnc3c(=O)[nH]c(C4CCCN(C(=O)Cc5cccs5)C4)nc32)cc1 (configuration not stated)	MARV entry inh inconclusive, FMDV antiviral inconclusive, LASV entry inh inconclusive
O=C(c1cc(C(F)(F)F)cc(C(F)(F)F)c1)N1CCC[C@@]2(CCN(Cc3ccccc3)C2)C1	none (no result: MARV entry inh, Sm TGR block, HCV inhibitor, RE007 growth inh, LASV entry inh)
COc1ccc(-c2cc3nc(C)c(CCC(=O)N4CCN(c5ccccc5F)CC4)c(C)n3n2)c(OC)c1	FMDV antiviral inconclusive (no result: HCV inhibitor, RE007 growth inh)
CCOC(=O)Cc1csc(NC(=O)c2ccc(N3CCOCC3)cc2[N+](=O)[O-])n1	FMDV antiviral 18µM, HCV inhibitor 11µM (no result: MARV entry inh, LASV entry inh)
OC(COc1ccccc1)Cn1c2ccccc2c2ccccc21 (configuration not stated)	HCV inhibitor inconclusive, RE007 growth inh inconclusive
CCN1C(=O)NC(=O)/C(=C\c2cn(CC(=O)N3CCCC3)c3ccccc23)C1=O	Sm TGR block inconclusive
c1coc(Cn2nnnc2CN2CCN(C3CCCC3)CC2)c1	Sm TGR block 32µM
CN(C)S(=O)(=O)c1cccc(-c2csc(N/N=C/c3ccco3)n2)c1	Sm TGR block inconclusive, HCV inhibitor inconclusive
COc1ccc(-c2noc(CN(C(=O)C(C)Oc3ccc(C)cc3)C(C)C)n2)cc1 (configuration not stated)	MARV entry inh inconclusive (no result: HCV inhibitor, RE007 growth inh)
CCCc1ccc(S(=O)(=O)N2CCC(Oc3ccc(-n4cnnn4)cc3)CC2)cc1	LASV entry inh inconclusive (no result: HCV inhibitor, RE007 growth inh)
O=C(NCCc1csc(-c2cccc(F)c2)n1)c1ccco1	HCV inhibitor 10µM (no result: MARV entry inh)
CC(C)C(NC(=O)c1ccoc1)c1nnc2n1CCN(Cc1ccc3c(c1)Cc1ccccc1-3)CC2 (configuration not stated)	none (no result: MARV entry inh, Sm TGR block, HCV inhibitor, RE007 growth inh, LASV entry inh)
CCOC(=O)C1OC1C(=O)NC(CC(C)C)C(=O)NCCC(C)C (configuration not stated)	none (no result: MARV entry inh, Sm TGR block, HCV inhibitor, RE007 growth inh, LASV entry inh)
CCOC(=O)/C=C1\NC(C)(C)CC2=C1CC(O)=C(OC)C2	none (no result: FMDV antiviral, Sm TGR block, HCV inhibitor, RE007 growth inh, LASV entry inh)
Cc1cc(C(=O)COC(=O)c2ccccc2O)c(C)n1Cc1cccs1	MARV entry inh 0.82µM, FMDV antiviral 28.2µM, HCV inhibitor inconclusive, LASV entry inh 0.326µM
COc1ccc(C(C)(C)C)cc1NC(=O)c1[nH]c(C)c(C(C)=O)c1C	MARV entry inh 10µM, HCV inhibitor inconclusive, LASV entry inh 11µM
Cc1ccc(-c2cnco2)cc1	none (no result: MARV entry inh, LASV entry inh)
O=C(Nc1cccnc1Cl)c1ccc2c(Cl)c3c(nc2c1)CCC3	MARV entry inh inconclusive, LASV entry inh inconclusive
COc1cc(OC)cc(-c2cc3nc(C)c(CCC(=O)O)c(C)n3n2)c1	FMDV antiviral 1.4µM (no result: LASV entry inh)
COc1ccc(-c2nc3c4ccccc4ccn3c2CN2CCCCC2)cc1OC	HCV inhibitor 11µM (no result: MARV entry inh, LASV entry inh)
Cc1ccc(NC(=O)CSc2nc(=O)n(Cc3ccco3)c3c2CCC3)cc1F	none (no result: MARV entry inh, HCV inhibitor, RE007 growth inh)
Nc1nc(N2CCN(C(=O)c3ccco3)CC2)nc2ccccc12	none
COCCn1c(C)cc(C(=O)COC(=O)c2n[nH]c3ccccc23)c1C	MARV entry inh inconclusive, FMDV antiviral 11.2µM, HCV inhibitor inconclusive, LASV entry inh inconclusive
O=C(NCc1ccco1)/C(=C\c1ccco1)NC(=O)c1ccco1	Sm TGR block 8.9µM (no result: MARV entry inh, LASV entry inh)
CCOC(=O)c1c(N2C(=O)C3C4C=CC(O4)C3C2=O)sc2c1CCCC2 (configuration not stated)	Sm TGR block 3.2µM, RE007 growth inh inconclusive
Cc1nn(Cc2ccccc2Cl)c(C)c1C(=O)Nc1nnc(C2CC2)s1	MARV entry inh 0.89µM, LASV entry inh inconclusive
COc1cc(C2C(C#N)=C(N)Oc3cc(N(C)C)ccc32)cc2c1OCO2 (configuration not stated)	MARV entry inh inconclusive, LASV entry inh 0.517µM
Cc1ccc(NC(=O)[C@@H](c2ccccc2)N2Cc3ccccc3C2=O)cc1	none (no result: HCV inhibitor, RE007 growth inh)
COc1cccc(Cn2c(=O)c(-c3cccs3)nc3cnc(Nc4cccc(OC)c4)nc32)c1	none (no result: MARV entry inh, Sm TGR block, HCV inhibitor, RE007 growth inh, LASV entry inh)
CC(C)c1nnc(NC(=O)c2nc(SCc3ccc(F)cc3)ncc2Cl)s1	none (no result: HCV inhibitor, RE007 growth inh)
Cc1ccc(NN2C(=O)C=C(c3ccccc3)C2=O)cc1	MARV entry inh 11µM, FMDV antiviral 20µM, Sm TGR block inconclusive, RE007 growth inh inconclusive, LASV entry inh inconclusive

Screening results (PubChem)
